Screens as filed in PubChem BioAssay.
Sampled rows, rich in hits. Any-hit rate of the full collection: about 21%.
Cycloheximide cs = counter-screen hit for Shiga toxin inhibitors, cycloheximide; max response, %; cell reporter, cycloheximide protein synthesis inhibition counterscreen; 300,000 tested, 12% active; in the data active means max response mostly above about 13%, no sharp cut-off; inactive means mostly below about 14%; further: read at 38.3 µM for the half of the compounds with a filed dose
Pf growth 48h = inhibits P. falciparum growth in the first generation, 48 h. P. falciparum luciferase growth in erythrocytes, 48 h. Potency, µM (series often up to 28.7 µM), most hits filed as inhibitors. 310,000 tested, 5.9% active
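Cell-based growth assay: transgenic P. falciparum expressing firefly luciferase, cultured in red cells within RPMI 1640 containing 0.5% w/v Albumax, 24 mM bicarbonate and gentamycin. A drop in luciferase activity indicates inhibition.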
Pf growth 96h = P. falciparum growth inhibition at 96 hours | AID 504834 | Potency, µM (doses to about 28.7 µM), actives largely listed as inhibitors | 320,000 tested, 6.9% active | P. falciparum luciferase reporter growth, 96 h
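Readout is luminescence from an integrated firefly luciferase in P. falciparum. Red cells, 2% hematocrit and 0.05% parasitemia final, were cultured with compound through two parasite generations (96 hours) at 37 C, 5% CO2.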
Shiga inhibitor = inhibitors of Shiga toxin in Vero cells; 290,000 tested, 9.2% active; Vero cells, Shiga toxin protein synthesis inhibition reporter; inhibition, % at 38.7 µM; in the data active means inhibition mostly above about 28%, no sharp cut-off; inactive means mostly below about 43%
Each line names hits and unclear results; the compound was inactive in the other large screens. Unless noted, the call rests on the fitted dose curve; in most records, active means well fitted inhibition curve with a large enough effect; inconclusive means small, poorly fitted or top-dose-only effect, or another doubt; inactive means no such curve, though single readings can be large or run the other way.

CC(NC(=O)C12CC3CC(C)(CC(C)(C3)C1)C2)c1ccncc1 (stereo not drawn)	Pf growth 96h inconclusive
CC1(C)Cc2nc3nc(SCC(=O)NCc4ccccc4)n(-c4ccccc4)c(=O)c3cc2CO1	Pf growth 96h inconclusive
Cc1cc(C(=O)NCc2ccccc2Cl)n(-c2ccccc2)n1	none
COc1ccc2cc(-c3[nH]ncc3CN3CCCN(c4ccccc4)CC3)ccc2c1	Cycloheximide cs 16.4, Pf growth 96h inconclusive
CC(C)C[C@H](NC(=O)[C@H](CC(C)C)NC(=O)[C@@H](Cc1c[nH]c2ccccc12)NC(=O)[C@H](Cc1ccccc1)NC(=O)[C@@H](Cc1c[nH]c2ccccc12)NC(=O)[C@H](CCC(N)=O)NC(=O)[C@H](CCC(N)=O)NC(=O)[C@@H]1CCCN1C(=O)[C@H](CCCCN)NC(=O)[C@@H]1CCCN1C(=O)[C@@H](CCCNC(=N)N)NC(=O)[C@@H]1CCCN1C(=O)CNC(=O)[C@H](CC(C)C)NC(=O)[C@H](CC(C)C)NC(=O)[C@H](Cc1ccc(O)cc1)NC(=O)CNC(=O)[C@H](C)NC(=O)[C@H](CO)NC(=O)[C@H](CC(N)=O)NC(=O)[C@H](CC(C)C)NC(=O)[C@@H](NC(=O)[C@H](Cc1c[nH]c2ccccc12)NC(=O)CN)[C@@H](C)O)C(N)=O	none (no result: Pf growth 48h, Pf growth 96h)
CCc1noc(C)c1C(=O)OCC(=O)c1ccccc1OC	Pf growth 96h inconclusive
C/C(=N/NC(=O)CNC(=O)c1ccncc1)c1ccc(Cl)cc1	none
CCCN1CCN(C(=O)C2CCN(S(=O)(=O)c3ccc4c(c3)NC(=O)C(C)S4)CC2)CC1 (stereo not drawn)	Pf growth 96h inconclusive
COCCNC(=O)C(=O)c1cc(C)n(-c2ccc([N+](=O)[O-])cc2)c1C	Pf growth 48h inconclusive
COc1ccc2c(=O)c3c(=O)n(CCc4ccccc4)c(C(C)C)nc3oc2c1	Pf growth 48h 7.38µM, Pf growth 96h 5.22µM
CCOc1ccc(Br)cc1C(=O)N/N=C/c1ccccn1	Pf growth 48h 9.28µM, Pf growth 96h inconclusive
CCCCCCN1CC(O)=C(c2ccccc2)C1=N	none (no result: Pf growth 96h)
COc1ccc2c(c1)-c1nc(NC(=O)c3ccco3)sc1CC2	Cycloheximide cs 49.1, Shiga inhibitor 121.2
NNC(=S)Nc1ccc(Cl)cc1	Pf growth 96h inconclusive
COc1cccc(NC(=O)N2CCN(c3cccc(C)c3C)CC2)c1	Cycloheximide cs 38.1, Shiga inhibitor 66.2 (no result: Pf growth 96h)
O=C(NC(=S)NCc1ccccc1)c1cccnc1	Pf growth 96h inconclusive
COC(=O)c1cn(NC(=O)c2cnccn2)c(=O)c2ccccc12	Pf growth 48h 9.3µM
O=C(NCc1ccccn1)c1ccc(OC2CCN(Cc3ccccc3)CC2)cc1	none
Cc1cccc(NC2=C(Cl)C(=O)OC2OC(C)C)c1 (stereo not drawn)	none
CCOC(=O)CSc1n[nH]c(NC(=O)c2cccc(C(F)(F)F)c2)n1	Pf growth 48h inconclusive, Pf growth 96h inconclusive
COc1ccccc1N1CCN(C(c2ccccn2)c2nnnn2C2CCCCC2)CC1 (stereo not drawn)	Pf growth 48h 9.3µM (no result: Pf growth 96h)
Cc1ccccc1N1C(=O)C(Oc2ccc(Cl)cc2)C1CNC(C)(C)C (stereo not drawn)	Pf growth 48h 12µM
O=C1Nc2ccccc2S/C1=C/c1cccs1	Cycloheximide cs 27.8, Shiga inhibitor 62.0
O=C(OCCOc1cccc(Cl)c1)c1cc(S(=O)(=O)N2CCCCC2)ccc1N1CCOCC1	Pf growth 48h inconclusive, Pf growth 96h 13µM (no result: Cycloheximide cs, Shiga inhibitor)
CCC(C)[C@H](NC(=O)N1CCn2c1nc1ccccc12)C(=O)NCc1ccccc1 (stereo partly drawn)	Pf growth 48h inconclusive
COc1cccc(C2=NN(S(C)(=O)=O)C(c3cccs3)C2)c1 (stereo not drawn)	Cycloheximide cs 35, Pf growth 96h inconclusive, Shiga inhibitor 40
FC(F)(F)c1cc(Cl)c2nc(-c3ccccc3)cn2c1	Cycloheximide cs 41, Shiga inhibitor 88
O=C(CCl)N1CCN(S(=O)(=O)Cc2ccccc2)CC1	Pf growth 48h inconclusive, Pf growth 96h 13µM (no result: Cycloheximide cs, Shiga inhibitor)
O=C(O)c1cccc2c1C(=O)c1ccc(-c3ccc(F)cc3F)cc1S2(=O)=O	none (no result: Cycloheximide cs, Shiga inhibitor)
COc1cc(NCCCC(C)N)c2ncccc2c1 (stereo not drawn)	Pf growth 48h 0.262µM, Pf growth 96h 0.849µM
CCN(c1ccccc1)S(=O)(=O)c1cccc(C(=O)Nc2ccc(C)cn2)c1	Pf growth 48h 8.28µM, Pf growth 96h 9.28µM
CCn1nnnc1SCC(=O)NC1Cc2ccccc2C1	none
COc1ccc(/C=C2/SC(=O)N(CCC(=O)Nc3ccccc3C(=O)O)C2=S)cc1	none
COc1ccc(C2=Nn3c(nnc3-c3cccc(OC)c3OC)SC2)cc1OC	none (no result: Pf growth 48h, Pf growth 96h)
Nc1nc(CSC(=S)N2CCN(c3ccccc3)CC2)nc(Nc2ccc(F)cc2)n1	Pf growth 48h inconclusive, Pf growth 96h 12µM
Oc1c(C(c2ccco2)N2CCN(C(c3ccccc3)c3ccccc3)CC2)sc2ncnn12 (stereo not drawn)	Pf growth 96h 4.1µM (no result: Pf growth 48h)
Cc1ccc(C)c(-n2c(-c3ccncc3)n[nH]c2=S)c1	none
CCOC(=O)c1cc(-c2ccc(F)cc2)n(CCC(=O)NC2CCN(Cc3ccccc3)CC2)c1C	Pf growth 48h inconclusive, Pf growth 96h inconclusive
CCOC(=O)N1CCC(N(CCN(C)C)C(=S)Nc2cccc(Cl)c2)CC1	none
CCC(C)[C@H](NC(=O)[C@H](Cc1ccccc1)n1c(=O)[nH]c2ccccc2c1=O)C(=O)NCC1CCC(C(=O)O)CC1 (stereo partly drawn)	Pf growth 96h 13µM
COc1cc(OC)cc(C(=O)NNC(=O)CCC(=O)c2cccs2)c1	none
O=C(N/N=C/c1ccc(COc2ccc(Br)cc2)o1)c1ccco1	Pf growth 48h inconclusive, Shiga inhibitor active
COC(=O)C1=C[C@@H](C(=O)OC)C2C3=C(C(=O)[C@@]2(C)NC(=O)c2ccccc2)[C@H](c2ccccc2)n2c(=O)n(-c4ccccc4)c(=O)n2[C@@H]3C1 (stereo partly drawn)	none (no result: Pf growth 48h, Pf growth 96h)
Cc1cccc(OCCCC(=O)Nc2ccc(S(=O)(=O)Nc3nccs3)cc2)c1C	Pf growth 96h 3.7µM
Cc1ccc(OCCCCN2CCCCC2)cc1	none
O=C(O)[C@@H]1C[C@H]1[C@@H](NP(=O)(c1ccccc1)c1ccccc1)c1ccccc1	none
O=C(CN1C(=O)c2cccc3cccc1c23)NCC1CCCO1 (stereo not drawn)	none
CCOC(=O)c1c(NC(=O)c2ccc(S(=O)(=O)N3CCOCC3)cc2)sc2c1CCN(C)C2	Pf growth 48h 12µM, Pf growth 96h inconclusive
CCN1CCN(c2oc(-c3ccccc3C)nc2S(=O)(=O)c2ccccc2)CC1	Pf growth 48h inconclusive, Pf growth 96h 9.28µM (no result: Cycloheximide cs, Shiga inhibitor)
COc1ccc(CCNc2ncnc3c2oc2ccccc23)cc1OC	Pf growth 48h inconclusive, Pf growth 96h 2.9µM
CC(C)(C)C1(O)CC(C(F)(F)F)=NN1C(=O)CCCc1ccccc1 (stereo not drawn)	none
Cc1ccc(NCCC(=O)c2cccc([N+](=O)[O-])c2)cc1	Cycloheximide cs 29.1, Shiga inhibitor 19.0
O=C(Oc1cccc2cccnc12)c1cccs1	Cycloheximide cs 21, Pf growth 48h inconclusive, Pf growth 96h inconclusive
COC(=O)c1ccc(Oc2nc(SC)nc(N(C)C)n2)cc1	none
COCC(C)n1c(C)cc(C(=O)CSc2nnc(Nc3ccccc3F)s2)c1C (stereo not drawn)	Pf growth 48h 1.5µM, Pf growth 96h 0.59µM
Cc1cc(NC(=O)CN2C(=O)NC3(CCC(C)CC3)C2=O)no1 (stereo not drawn)	none
